In the supplement of paper PMC9950053:
Structures can show the parent of a compound that is named as a salt.

Each molecule was assayed on Danio rerio larvae (5 dpf) (assay: habituation (activity change first vs second 5 min of 1-s interval sound, period 17) minus DMSO control (percentage points); higher = larger habituation measure than DMSO larvae). Settings: 10 µM; exposure time: 3 h pre-incubation + 3 h imaging.
Description: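 Wild-type 5 dpf zebrafish larvae (n=48 per drug, 96-well plates, 28.5 °C) were exposed to Tocris FDA-approved library compounds at 10 µM (0.1% DMSO) for 3 h before and 3 h during imaging. Images were taken every 6 s during visual and acoustic stimuli, and larvae were tracked with Z-LaP Tracker. Each measure is the treated-group mean minus the DMSO control mean (n=844), in percentage points. This mapping covers compounds with 5-character plate codes.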

| SMILES | habituation |
| --- | --- |
| N#Cc1ccc2[nH]cc(CCCCN3CCN(c4ccc5oc(C(N)=O)cc5c4)CC3)c2c1 [Vilazodone hydrochloride] | -2.05 |
| CNC(=O)c1cc(Oc2ccc(NC(=O)Nc3ccc(Cl)c(C(F)(F)F)c3)cc2)ccn1 [Sorafenib] | -9.55 |
| CC[C@H]1OC(=O)[C@H](C)[C@@H](O[C@H]2C[C@@](C)(OC)[C@@H](O)[C@H](C)O2)[C@H](C)[C@@H](O[C@@H]2O[C@H](C)C[C@H](N(C)C)[C@H]2O)[C@](C)(O)C[C@@H](C)CN(C)[C@H](C)[C@@H](O)[C@]1(C)O [Azithromycin] | 3.26 |
| O=C(O)C[C@H](O)C[C@H](O)/C=C/c1c(C2CC2)nc2ccccc2c1-c1ccc(F)cc1 [Pitavastatin calcium] | -5.34 |
| CC(C)OC(=O)C(C)(C)Oc1ccc(C(=O)c2ccc(Cl)cc2)cc1 [Fenofibrate] | -2.39 |
| COc1ccccc1Oc1c(NS(=O)(=O)c2ccc(C(C)(C)C)cc2)nc(-c2ncccn2)nc1OCCO [Bosentan] | 4.58 |
| OC(c1cc(C(F)(F)F)nc2c(C(F)(F)F)cccc12)C1CCCCN1 (configuration not stated) [Mefloquine hydrochloride] | 3.04 |
| NC(=O)OCC(COC(N)=O)c1ccccc1 [Felbamate] | 2.5 |
| C#CCN[C@@H]1CCc2ccccc21 [Rasagiline mesylate] | 3.64 |
| CN(C)C(=N)NC(=N)N [Metformin hydrochloride] | 2.17 |
| O=C1CCc2ccc(OCCCCN3CCN(c4cccc(Cl)c4Cl)CC3)cc2N1 [Aripiprazole] | -7.85 |
| C[C@H]1O[C@H](O[C@H]2[C@H](O)[C@@H](O)[C@@H](O[C@H]3[C@H](O)[C@@H](O)C(O)O[C@@H]3CO)O[C@@H]2CO)[C@H](O)[C@@H](O)[C@@H]1N[C@H]1C=C(CO)[C@@H](O)[C@H](O)[C@H]1O (some centres not stated) [Acarbose] | 1.19 |
| CCCc1nn(C)c2c(=O)[nH]c(-c3cc(S(=O)(=O)N4CCN(C)CC4)ccc3OCC)nc12 [Sildenafil citrate] | -2.72 |
| OCc1cc(C(O)CNCCCCCCOCCCCc2ccccc2)ccc1O (configuration not stated) [Salmeterol xinafoate] | -0.659 |
| CNCc1ccc(-c2[nH]c3cc(F)cc4c3c2CCNC4=O)cc1 [Rucaparib camsylate] | 5.03 |
| COc1cc([C@@H]2c3cc4c(cc3[C@@H](O[C@@H]3O[C@@H]5CO[C@@H](C)O[C@H]5[C@H](O)[C@H]3O)[C@H]3COC(=O)[C@H]23)OCO4)cc(OC)c1O [Etoposide] | 1.7 |
| COCCc1ccc(OCC(O)CNC(C)C)cc1 (configuration not stated) [Metoprolol tartrate] | -3.41 |
| CCCC1O[C@@H]2C[C@H]3[C@@H]4CCC5=CC(=O)C=C[C@]5(C)[C@H]4[C@@H](O)C[C@]3(C)[C@]2(C(=O)CO)O1 (some centres not stated) [Budesonide] | -1.55 |
| CC(C)COCC(CN(Cc1ccccc1)c1ccccc1)N1CCCC1 (configuration not stated) [Bepridil hydrochloride] | -5.91 |

| SMILES | habituation |
| --- | --- |
| CCc1nc(N)nc(N)c1-c1ccc(Cl)cc1 [Pyrimethamine] | 3.38 |
| N#C[C@@H]1C[C@@H]2C[C@@H]2N1C(=O)[C@@H](N)C12CC3CC(CC(O)(C3)C1)C2 [Saxagliptin hydrochloride] | 2.76 |
| COc1cc(N)c(Cl)cc1C(=O)NC1CCN(CCCOc2ccc(F)cc2)CC1OC (configuration not stated) [Cisapride] | 4.4 |
| OCCN1C[C@H](O)[C@@H](O)[C@H](O)[C@H]1CO [Miglitol] | -1.71 |
| CC(=O)Nc1ccc(O)cc1 [Acetaminophen] | -1.62 |
| Clc1ccc2nsnc2c1NC1=NCCN1 [Tizanidine hydrochloride] | -2.36 |
| NS(=O)(=O)c1cc2c(cc1Cl)NC(C1CC3C=CC1C3)NS2(=O)=O (configuration not stated) [Cyclothiazide] | 1.92 |
| COc1cc2nccc(Oc3ccc(NC(=O)C4(C(=O)Nc5ccc(F)cc5)CC4)cc3)c2cc1OC | -4.58 |
| CNS(=O)(=O)Cc1ccc2[nH]cc(CCN(C)C)c2c1 [Sumatriptan succinate] | 2.06 |
| CCCCCCCN(CC)CCCC(O)c1ccc(NS(C)(=O)=O)cc1 (configuration not stated) [Ibutilide hemifumarate] | -0.126 |
| COc1ccccc1OCC(O)CN1CCN(CC(=O)Nc2c(C)cccc2C)CC1 (configuration not stated) [Ranolazine dihydrochloride] | -2.2 |
| C[C@@H]1C[C@H]2[C@@H]3CCC4=CC(=O)C=C[C@]4(C)[C@@]3(F)[C@@H](O)C[C@]2(C)[C@@]1(O)C(=O)CO [Dexamethasone] | 2.24 |
| Cc1cc2c(s1)Nc1ccccc1N=C2N1CCN(C)CC1 [Olanzapine] | 0.758 |
| CN[C@H]1CC[C@@H](c2ccc(Cl)c(Cl)c2)c2ccccc21 [Sertraline hydrochloride] | -8.76 |
| CN(C)CCc1c[nH]c2ccc(C[C@H]3COC(=O)N3)cc12 [Zolmitriptan] | -0.595 |
| CC(=O)Oc1cc2c(s1)CCN(C(C(=O)C1CC1)c1ccccc1F)C2 (configuration not stated) [Prasugrel] | 0.528 |
| O=c1n(CCCN2CCN(c3cccc(Cl)c3)CC2)nc2ccccn12 [Trazodone hydrochloride] | -12.5 |
| CC(C)(C(=O)O)c1ccc(C(O)CCCN2CCC(C(O)(c3ccccc3)c3ccccc3)CC2)cc1 (configuration not stated) [Fexofenadine hydrochloride] | 3.94 |
